For 40 compounds, Potency and activity change, negative = cytotoxicity results are on record in PubChem BioAssay (NCATS).

Records with an inconclusive call do not appear. A call without a number means that no potency is given here. Unmarked numbers belong to inactive results. Active and inactive are the calls of the source. Calls come from the whole dose curve; as a rule, active = well fitted inhibition curve with a large enough effect; inconclusive = small, poorly fitted or top-dose-only effect; inactive = flat fitted curve, though single readings scatter.
Potency is the fitted concentration of half-maximal effect.

For the assay, the system named is MCC-26. The experiment in a line: qHTS assay to identify novel small-molecules to repurpose for Merkel cell carcinoma treatment (AID 1296009). Note: nearly all actives have a fitted effect of over 60% in size. As to conditions: MCC and control cell lines, CellTiter-Glo viability, 72 h; series mostly up to 46 µM. The text has this:
MCC is a rare and aggressive neuroendocrine skin cancer with limited treatment options. Approximately 80% of MCCs have the Merkel cell polyomavirus (MCPyV) DNA integrated into the host genome (virus-positive: VP-MCC) and viral oncogenes drive oncogenesis. The remaining MCCs are virus-negative (VN-MCC) and are caused by UV mutagenesis. To identify novel treatments for VP-MCC and/or VN-MCC we screened three VP-MCC cell lines (WAGA, MKL-1, MKL-2), three VN-MCC cell lines (MCC-13, MCC-26, UISO), and four immortalized, non-transformed control cell lines (HaCaT, HEK293T, CRL7250, NIH-3T3) against ~2,400 compounds in the NCGC Pharmaceutical Collection (NPC) and ~1,900 compounds in the Mechanism Interrogation PlatE (MiPE). Using cell viability as a readout (CellTiter-Glo assay) we found both overlapping and distinct drugs that can be repurposed for the treatment of VP-MCC and VN-MCC.
A high-throughput screen was conducted in 1536-well white flat bottom plates (Corning) on a Kalypsys robotic system. Cell lines WAGA, MKL-1, MKL-2, MCC-13, MCC-26, UISO, HaCaT, HEK293T, CRL7250, and NIH-3T3 were screened against 2 small molecule annotated drug libraries NPC and MIPE in dose response (8 and 11 pt. respectively) measuring cell viability after 72 hours of incubation. […] A 1,536 pintool (Kalypsys) was used to transfer 23 nL of compound in DMSO to the 1,536-well assay plates. After 72 hr incubation at 37 degree celsius, 2.5 uL of CellTiter-Glo (Promega) was dispensed into each well using a BiorapTR. Plates were incubated at room temperature for 10 min, transferred to a ViewLux (PerkinElmer) and the luminescence was recorded using an exposure time of 2 seconds. Relative luminescence units (RLUs) were normalized to in-plate controls (no cells as a positive (cytotoxicity) control, DMSO as negative control) and the normalized data was processed using NCATS in-house software.
For `c1ccc(-c2oc3ncnc(NC[C@@H]4CCCO4)c3c2-c2ccccc2)cc1`, the Potency entry was “inactive”.
Still for that read-out and setting: next, `N#CC(c1ccc(Cl)cc1)c1c(Cl)cc(-n2ncc(=O)[nH]c2=O)cc1Cl` (stereo not given): “inactive”; `OC1CCC(Nc2ncc3nc(Nc4c(F)cc(F)cc4F)n([C@@H]4CCOC4)c3n2)CC1` (stereo not given in full): “inactive”.
On the same count and under the same terms, for `OC[C@H]1O[C@@H](OCCc2ccc(O)cc2)[C@H](O)[C@@H](O)[C@H]1O` the value was “inactive”; for `Fc1ccc(CNc2ncnc3ccc(F)cc23)cc1`, “inactive”.
Same read-out and setting: for `CN(C)CCN(Cc1ccc(Cl)cc1)c1ccccn1` the value was “inactive”; for `COc1cc(Cl)cn2c(-c3cccc(NC4CNC4)n3)cnc12`, “inactive”; for `CC(C)=CCCC(C)=CCCC(C)=CCCC(C)=CCCC(C)=CCCC(C)=CCCC(C)=CCCC(C)=CCCC(C)=CCO`, “inactive”.
For `CCN1CCN(c2ccc(Nc3cc(N(C)C(=O)Nc4c(Cl)c(OC)cc(OC)c4Cl)ncn3)cc2)CC1`, the Potency entry was “inactive”.
On the same count and under the same terms, for `Cc1c(-c2cccc3c(CCCOc4cccc5ccccc45)c(C(=O)O)n(Cc4cccnc4)c23)c(COc2ccc(N3CCN([S+](=O)([O-])N(C)C)CC3)cc2)nn1C` the value was “inactive”.
`CC(C)n1c(C=C[C@H](O)C[C@H](O)CC(=O)O)c(-c2ccc(F)cc2)c2ccccc21`: the Potency was 20.9 µM (active).
Still for that read-out and setting: for `C[C@@]1(C(=O)Nc2ccc(F)nc2)CCCN1c1nc(Nc2cc(C3CC3)[nH]n2)c2cccn2n1` the value was 16.6 µM (active); for `COc1cc(F)c(C(C)C)cc1-c1ccc(C(F)(F)F)cc1CN1C(=O)O[C@H](c2cc(C(F)(F)F)cc(C(F)(F)F)c2)[C@@H]1C`, “inactive”; for `COc1cc(Nc2nc3ccccc3nc2NS(=O)(=O)c2ccc(NC(=O)c3ccc(C)c(OC)c3)cc2)cc(OC)c1`, “inactive”.
Same read-out and setting: next, `CC(C)N(CCCNC(=O)Nc1ccc(C(C)(C)C)cc1)C[C@H]1O[C@@H](n2cc(Br)c3c(N)ncnc32)[C@H](O)[C@H]1O`: “inactive”; `COc1cccc(OC)c1-c1cc(C(=O)NC2(C(=O)O)C3CC4CC(C3)CC2C4)nn1-c1ccnc2cc(Cl)ccc12` (stereo not given): “inactive”; `C=C[C@@H]1CN2CCC1C[C@@H]2C(O)c1ccnc2ccc(OC)cc12` (stereo not given in full): “inactive”.
On the same count and under the same terms, for `OC[C@H]1O[C@@H](Oc2ccc(O)cc2)[C@H](O)[C@@H](O)[C@H]1O` the value was “inactive”; for `CN1CCC(COc2cnc(-c3cccc(Cn4nc(-c5cccc(C#N)c5)ccc4=O)c3)nc2)CC1`, “inactive”; for `O=C1CN2Cc3c(ccc(Cl)c3Cl)N=C2N1`, “inactive”.
In the case of `C[C@H]1[C@H](O)O[C@@H]2O[C@@]3(C)CC[C@@H]4[C@H](C)CC[C@@H]1[C@@]24OO3`, the Potency entry is “inactive”.
Same read-out and setting: for `CCC(=O)NCC[C@@H]1CCc2ccc3c(c21)CCO3` the value was “inactive”.
Still for that read-out and setting: for `CCCCc1ccc(NS(=O)(=O)c2ccc(C)c(C(=O)N3CCN(c4cccc(C)c4C)CC3)c2)cc1` the value was “inactive”.
For `CCOC(=O)[C@H]1O[C@H]1C(=O)N[C@@H](CC(C)C)C(=O)NCCC(C)C`, the Potency entry is “inactive”.
The same measure, in the same setting: for `CC1CCN(c2cc(N3CCN(C)CC3)ccc2NC(=O)c2cc(C#N)c[nH]2)CC1` the value was “inactive”.
As for `CO[C@H]1C=CO[C@@]2(C)Oc3c(C)c(O)c4c(O)c(c(C=NN5CCN(C)CC5)c(O)c4c3C2=O)NC(=O)C(C)=CC=C[C@H](C)[C@H](O)[C@@H](C)[C@@H](O)[C@@H](C)[C@H](OC(C)=O)[C@H]1C`, the activity change, negative = cytotoxicity is -1.4% [at 9.22 µM].
With `C[C@@H](O)[C@H]1C(=O)N2C(C(=O)OCOC(=O)C(C)(C)C)=C(SC3CN(C4=NCCS4)C3)[C@H](C)[C@H]12`, the Potency entry was “inactive”.
Still for that read-out and setting: for `O=C(Nc1cccc(Cl)c1)Nc1ncc(CCNc2ncnc3ccsc23)s1` the value was “inactive”.
For the compound `Cc1nc(C(=O)NCC(=O)O)c(O)c2ccc(Oc3ccccc3)cc12`, the Potency entry is “inactive”.
Still for that read-out and setting: next, `CC(=O)NCCC(=O)N[C@@H](CCC(N)=O)C(=O)N[C@@H](CO)C(=O)N[C@@H](CCC(N)=O)C(=O)N[C@@H](CCC(N)=O)C(=O)N[C@H](C(=O)N[C@@H](Cc1ccccc1)C(=O)N[C@]1(C)CCCCCCC=CCCC[C@@](C)(C(=O)N[C@@H](CCC(N)=O)C(=O)N[C@@H](CC(N)=O)C(N)=O)NC(=O)[C@H](CC(C)C)NC(=O)[C@H](CC(C)C)NC(=O)[C@@H](CCCNC(=N)N)NC(=O)[C@H](Cc2c[nH]c3ccccc23)NC(=O)[C@H](CC(C)C)NC(=O)[C@H](CC(N)=O)NC1=O)[C@H](C)O`: “inactive”; `CNc1nc(Nc2ccc(C(=O)N3CCOCC3)cc2OC)ncc1Cl`: “inactive”.
With `CN[C@H]1[C@@H](O[C@@H]2[C@H](O[C@@H]3[C@@H](O)[C@@H](O)[C@@H](N=C(N)N)[C@@H](O)[C@@H]3N=C(N)N)O[C@H](C)[C@@]2(O)C=O)O[C@@H](CO)[C@@H](O)[C@H]1O`, the activity change, negative = cytotoxicity is -1.52% [at 9.22 µM].
For `O=C(NCCCCN1CCOCC1)c1cc2ccccc2o1`, the Potency entry is “inactive”.
Regarding `CNC(=O)c1cc(Oc2ccc(NC(=O)Nc3ccc(Cl)c(C(F)(F)F)c3)c(F)c2)ccn1`, the Potency entry was “inactive”.
As for `COc1ccc2c(c1)CC[C@H]1[C@@H]2CC[C@]2(C)[C@@H](NCCCCCCN3C(=O)C=CC3=O)CC[C@H]12`, the Potency result was “inactive”.
On the same count and under the same terms, next, `Cc1c(C(=O)Nc2ccc(N3C[C@@H](C)O[C@@H](C)C3)nc2)cccc1-c1ccc(OC(F)(F)F)cc1`: “inactive”.
Same read-out and setting: for `CC1=C(C(=O)Nc2cc3cn[nH]c3cc2F)C(c2ccc(C(F)(F)F)cc2)CC(=O)N1` (stereo not given) the value was “inactive”; for `CN(C)CCCNC(=O)c1ccc(-c2cc(O)c3ncccc3c2)cc1`, “inactive”.
The same measure, in the same setting: for `CC=C1C2C=C(C)CC1(N)c1ccc(=O)[nH]c1C2` (stereo not given) the value was “inactive”; for `CCN(CCO)CCCOc1ccc2c(Nc3cc(CC(=O)Nc4cccc(F)c4)[nH]n3)ncnc2c1`, “inactive”.
